Bioassay records from PubChem BioAssay.
Sampled rows, rich in hits. Any-hit rate of the full collection: about 10%.
Lamin A splicing: LMNA splicing modulation; HeLa LMNA splicing GFP/RFP minigene ratio, 48 h; Potency, µM (series often up to 46.1 µM), actives largely listed as inhibitors; hit rate 0.01% among 200,000; active means well fitted inhibition curve with a large enough effect in the signal ratio, with a control signal flat, not every such curve was filed as active; inconclusive means small, poorly fitted or top-dose-only effect, or effect the other way, or a change in a side signal; the % refers to the signal ratio
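Read-out is the ratio of GFP to DsRed2 object intensity, acquired by 488 nm laser-scanning cytometry on HeLa lamin A-EGFP minigene reporter cells. Compound incubation 48 hrs at 37 °C in Opti-MEM with 2% FBS; DMSO 0.5% final.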
ALDH1A1 inh: ALDH1A1 (human) enzyme inhibition; Purified ALDH1A1, NADH fluorescence, propionaldehyde substrate; Potency, µM (top dose mostly 75.3 µM), usual class: inhibitors; hit rate 7.3% among 220,000; AID 1030
Target sequence (P00352 whole entry, looked up): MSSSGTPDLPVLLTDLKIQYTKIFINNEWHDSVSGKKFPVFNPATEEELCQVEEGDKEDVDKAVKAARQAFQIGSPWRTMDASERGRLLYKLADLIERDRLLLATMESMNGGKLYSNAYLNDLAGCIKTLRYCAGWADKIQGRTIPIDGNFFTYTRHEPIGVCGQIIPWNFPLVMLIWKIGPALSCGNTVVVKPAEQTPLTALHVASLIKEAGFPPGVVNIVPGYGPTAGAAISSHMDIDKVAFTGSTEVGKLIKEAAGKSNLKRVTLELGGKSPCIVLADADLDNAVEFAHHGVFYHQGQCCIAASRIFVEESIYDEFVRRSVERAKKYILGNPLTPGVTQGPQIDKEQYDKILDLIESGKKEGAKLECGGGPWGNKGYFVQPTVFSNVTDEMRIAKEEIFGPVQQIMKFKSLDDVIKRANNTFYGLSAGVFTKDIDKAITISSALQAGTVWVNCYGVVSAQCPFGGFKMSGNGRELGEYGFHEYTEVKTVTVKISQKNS
PNC inhibitor: blocks assembly of the perinucleolar compartment | PC3M PTB-GFP, PNC prevalence imaging, 16 h; hits give low values | activity change (PNC), negative = inhibition, % at 10 µM | hit rate 3.1% among 140,000 | AID 2417;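 active means readout at or below -70, meaning at least 70% loss of cells showing the perinucleolar compartment, a nuclear body marking cancer cells; inconclusive means readout between -30 and a set limit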
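Compounds are pinned in duplicate onto adhered PC3M cells stably expressing GFP-tagged PTB and incubated 16 h at 37 C. Cells are then fixed, nuclei stained with Hoechst, and PNC-positive cells counted.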
HPGD block: inhibitors of human 15-hydroxyprostaglandin dehydrogenase (HPGD); P15428; purified HPGD, NADH fluorescence kinetic, PGE2 substrate; Potency, µM, actives largely listed as inhibitors; hit rate 4.3% among 150,000; AID 894
Target sequence (P15428 whole entry, looked up): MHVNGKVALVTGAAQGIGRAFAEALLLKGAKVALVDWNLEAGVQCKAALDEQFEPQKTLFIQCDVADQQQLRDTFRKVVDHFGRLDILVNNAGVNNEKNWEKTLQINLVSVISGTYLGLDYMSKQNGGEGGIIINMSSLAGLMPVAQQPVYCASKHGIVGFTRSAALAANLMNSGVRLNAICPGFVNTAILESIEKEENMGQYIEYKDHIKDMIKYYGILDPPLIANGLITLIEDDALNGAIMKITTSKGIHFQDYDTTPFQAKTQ
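NADH formation kinetics: reaction with 30 uM PGE2 and 1 mM NAD+ (final), 20 nM enzyme, Tris-HCl pH 8 with Tween 20, after 15 min compound preincubation at room temperature. Fluorescence change, last versus first of five reads.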
ALOX12 inhib: inhibitors of human 12-lipoxygenase (ALOX12); P18054; purified 12-hLO, xylenol orange hydroperoxide absorbance; Potency, µM (top dose mostly 57.1 µM), most hits filed as inhibitors; hit rate 0.12% among 150,000; AID 1452; active means well fitted inhibition curve with a large enough effect; inconclusive means small, poorly fitted or top-dose-only effect; further: nearly all actives have a fitted effect of over 55% in size
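Hydroperoxide output read as Fe(III)-xylenol orange absorbance, 573-to-405 nm ratio, after 30 min reaction with 40 uM arachidonic acid. Enzyme: 150 nM purified human 12hLO, 15 min compound preincubation; 25 mM Hepes pH 7.0, room temperature.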
Hits are given with their value; 0 = inactive; ? = inconclusive; - = no result given; [ ] = dose if it differs, or a comment. Unless noted, the call rests on the fitted dose curve; in most records, active means well fitted inhibition curve with a large enough effect (not every such curve was filed as active); inconclusive means small, poorly fitted or top-dose-only effect, or another doubt; inactive means no such curve, though single readings can be large or run the other way.

SMILES | Lamin A splicing | ALDH1A1 inh | PNC inhibitor | HPGD block | ALOX12 inhib
O=C(NC(NC(=S)Nc1c(Cl)cccc1Cl)C(Cl)(Cl)Cl)OCc1ccccc1 (configuration not stated) | ? | 10µM | ? | 0 | 0
CN=C1N[C@H](c2ccccc2)N(c2ccccc2)S1 | - | 1.3µM | - | 13µM | ?
Cc1ccc(-c2n[nH]c(=S)n2/N=C/C=C/c2ccccc2[N+](=O)[O-])cc1 | 0 | 0 | 0 | 2.8µM | 0
CCOC(=O)N1CCc2c(sc(NC(=O)CN3CCN(C)CC3)c2C(=O)Nc2ccccc2)C1 | - | 14µM | - | - | -
COC(=O)C1NN=C(C(=O)c2ccc(Cl)cc2)C1c1ccc(OC)cc1 (configuration not stated) | ? | 25µM | 0 | 0 | 0
COc1cccc(C(=O)CN(C(=O)c2ccc(Cl)c(Cl)c2)N2C(=O)c3ccccc3C2=O)c1 | 0 | 14µM | ? | 0 | 0
CCOC(=O)CN1C(=O)C(O)(c2c(C)[nH]c3ccccc23)c2ccccc21 (configuration not stated) | 0 | 0.28µM | 0 | 0 | 0
C[C@H](NC(=O)N1CCc2nc(-c3ccccc3)c3c(c2C1)CO[C@@H](C)C3)c1ccccc1 | ? | 0[13.5 µM] | - | 0 | 0[11.4 µM]
Cc1ccc(NC(=O)CN2C(=O)NC3(CCC(C)CC3)C2=O)c(Cl)c1 (configuration not stated) | 0 | 0 | -127 | 0 | 0
CC(=C/c1ccc(C(C)C)cc1)/C=N/NC(=O)CSc1ccccn1 | 0 | ? | ? | 0 | 0
COc1ccc(CCNc2ncnc3c2nnn3C)cc1OC | 0 | - | - | - | -
Cn1cnnc1SCCC(=O)Nc1ccc(Cl)cc1 | 0 | 0 | -113 | 0 | 0
CC(=O)C1=C(c2ccccc2)N(C(C)=O)n2c(nnc2C2CCCCC2)S1 | 0 | - | - | - | -
COc1ccccc1CNC(=O)C(=O)NCC(c1ccco1)S(=O)(=O)c1cccs1 (configuration not stated) | 0 | - | - | - | -
O=C(Nc1cc2nn(-c3ccccc3)nc2cc1Cl)c1ccco1 | 0 | 0 | 0 | 0 | 0
CN1CCN(c2ccc(Cl)cc2NS(=O)(=O)c2ccccc2Cl)CC1 | 0 | 14µM | 0 | 0 | 0
O=S(=O)(/N=C(/Nc1ccc(F)cc1F)c1ccccc1)c1ccc(Br)cc1 | 0 | 0 | -99.1 | 0 | 0
Cc1cccc(N2CCN(S(=O)(=O)c3ccc4c(c3)C(C(C)C)C(=O)N4)CC2)c1C (configuration not stated) | 0 | - | - | - | -
C[C@]12C[C@@](C)(C=C1/C=C/c1ccc(C(F)(F)F)cc1)C(=O)C[C@H]2c1ccc(C(F)(F)F)cc1 | - | 0 | - | 0 | 0
Cn1cccc1Cc1nnc(SCC(=O)Nc2ccc3c(c2)OCCO3)n1CCc1ccccc1 | 0 | 14µM | ? | 0 | 0
COC(=O)c1ccc2ncccc2c1 | 0 | 0 | 0 | 0 | 0
COc1ccc2nc(SCC(=O)Nc3ccc(S(=O)(=O)Nc4nccc(C)n4)cc3)[nH]c2c1 | 0 | ? | 0 | 28.2µM | 0
CC(=O)OCC(=O)[C@@]1(O)CCC2C3CCC4=CC(=O)C=CC4(C)C3C(O)C[C@]21C (some centres not stated) | 0 | 0 | - | 0 | 0
CC1Sc2ccc(C(=O)O)cc2NC1=O (configuration not stated) | 0 | 0 | 0 | 0 | 0
CCOC(=O)c1nn(-c2ccccc2)c(-c2ccccc2)c1C(=O)c1ccccc1 | 0 | ? | 0 | 0 | 0
SMILES | Lamin A splicing | ALDH1A1 inh | PNC inhibitor | HPGD block | ALOX12 inhib
Cc1ccc(CNC(=O)C(=O)NCC(c2cccs2)S(=O)(=O)c2cccs2)cc1 (configuration not stated) | 0 | - | - | - | -
S=C(Nc1ccc(Br)cc1Cl)Nn1cnnc1 | 0 | 7.9µM | - | - | -
Cc1c(C(=O)N2CCCCC2)sc(N)c1C#N | 0 | ? | 0 | 12.6µM | 0
CCCC(C(=O)O)N1C(=O)/C(=C2\C(=O)N(C)c3ccccc32)SC1=S (configuration not stated) | 0 | 0 | 0 | 25µM | 0
Cc1ccc(NC(=O)CN(C)CC(=O)Nc2ccccc2-c2ccccc2)cc1 | ? | 14µM | - | - | -
O=C(/C(=C/O)N=Nc1cccc(C(F)(F)F)c1)c1ccccc1 | ? | 7.5µM | - | - | -
O=[N+]([O-])c1ccc(NNC(=S)Nc2ccc(F)cc2)cc1 | ? | 1.3µM | ? | 22µM | ?
COc1ccc(C(=O)N/N=C/c2ccc(OC)c(CSc3ccccn3)c2)cc1 | ? | ? | 0 | 32µM | 0
COc1ccc(CNc2ncncc2-c2ccccc2Cl)c(OC)c1 | 0 | ? | - | 0 | 0
COc1cccc(/C=N/Nc2nccnc2Cl)c1O | - | 0 | - | - | -
CCOC(=O)NN1C(=O)c2ccccc2NC1c1ccccc1 (configuration not stated) | 0 | ? | 0 | ? | 0
O=C(O)c1ccc2nc(-c3cc4cc(Cl)ccc4oc3=O)[nH]c2c1 | 0 | - | - | - | -
O=C(NCc1ccccc1)NC1CCCCC1 | 0 | 0 | 0 | ? | 0
CS(=O)(=O)CCCCN=C=S | ? | ? | - | 0 | 0
O=c1c2c3c(sc2n(CCN2CCCC2)c(=O)n1Cc1ccco1)CCCCC3 | 0 | 5µM | 0 | 0 | 0
Cn1cc(-c2nc3cncnc3n(C3CC3)c2=O)c2ccccc21 | 0 | 0 | - | - | -
CC1=NN(c2ccc(C(=O)O)cc2)C(=O)/C1=C\c1ccc(OC(=O)c2cccs2)cc1 | 0 | 2.24µM | - | - | -
Cc1ccc(C(=O)Cn2c3c(sc2=N)CCCC3)cc1 | - | ? | - | 0 | 0
CCOc1cc(/C=C2/C(=O)N(c3ccccc3)N=C2C)ccc1OC(=O)c1ccco1 | 0 | ? | 0 | 8.91µM | 0
COc1ccc(NC(=O)Cn2c(=O)nc(-c3ccccc3)c3ccccc32)cc1OC | 0 | - | - | - | -
CCOC(=O)C1CCCN(c2cc(C)nc3cc(-c4ccc(Cl)cc4)nn23)C1 (configuration not stated) | 0 | ? | -100 | ? | 0
CCCN1C(=O)C(NC(C)=O)c2ccccc21 (configuration not stated) | 0 | 0.13µM | 0 | 0 | 0
Cc1c(C(=O)N2CCCCC2)sc(NC(=O)c2ccco2)c1C#N | 0 | 0 | 0 | 15.8µM | 0
O=C(c1cc([N+](=O)[O-])ccc1N1CCCCC1)N1CCCCC1 | 0 | 20µM | 0 | ? | 0
Cc1nc(Nc2c(Cl)cccc2Cl)sc1C(=O)Nc1ccccc1 | ? | 14.1µM | 0 | 0 | 0
SMILES | Lamin A splicing | ALDH1A1 inh | PNC inhibitor | HPGD block | ALOX12 inhib
Clc1ccc(Cn2ncc3c(NCc4ccccc4)ncnc32)c(Cl)c1 | ? | ? | 0 | 20µM | 0
CC(C)C[C@@H]1NC(=O)[C@H](Cc2ccc(O)cc2)NC(=O)[C@H](CCC(N)=O)NC(=O)c2cc([N+](=O)[O-])cc(I)c2NCC[C@@H](C(N)=O)NC1=O | 0 | 4µM | ? | 0 | 0
NC(=O)CSc1nc2ccc([N+](=O)[O-])cc2[nH]1 | 0 | 0 | - | - | -
O=C(Nc1ccc(Oc2ccccc2)cc1)C1CCCO1 (configuration not stated) | ? | 0 | 0 | 11µM | 0
CCCC(=O)N1CCN(c2ccc([N+](=O)[O-])cc2Cl)CC1 | ? | ? | 0 | 0 | 0
COc1ccc(NC(=O)Cn2ncc3c([nH]c4ccccc43)c2=O)cc1Cl | 0 | - | - | - | -
Cc1nnc(SCC(=O)N2CCC(C(=O)Nc3nccs3)CC2)n1Cc1ccccc1 | 0 | 0 | 0 | 0 | 0
O=C(NC(=S)Nc1ccc2c(c1)OCCO2)c1cccc(Br)c1 | ? | 14µM | 0 | 0 | ?
Cc1ccc(NCCC(=O)c2ccc(Br)cc2)cc1 | ? | 0.79µM | 0 | 0 | 0
